The values below come from PubChem BioAssay (NCATS).

The subject of test [1] is CRL-7250. Nature of the test: Cytotoxic Profiling of Annotated Libraries Using Quantitative High-Throughput Screening (AID 1296008). For max response: % is set by controls: 0 for no effect and ±100 for the full control effect. Note: potency is the fitted concentration of half-maximal effect. The following applies: Five cell lines viability, CellTiter-Glo ATP luminescence, 48-72 h; max response: hits give low values. The method, boiled down: (§1)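 Cells exposed to compounds for 48 or 72 hr at 37 degrees Celsius. Viability read as ATP-coupled luminescence with CellTiter-Glo after 10 min at room temperature.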
A general note: Cellular ATP, detected with luciferase, serves as a proxy for viable cell number.

A further test has as its system HaCat. The description is as above. The following applies: Five cell lines viability, CellTiter-Glo ATP luminescence, 48-72 h; max response: hits give low values. The method, boiled down: as §1
Another test relates to KB-3-1. Described as above. The following applies: Five cell lines viability, CellTiter-Glo ATP luminescence, 48-72 h; max response: hits give low values. The method, boiled down: as §1
The subject of another test is NIH3T3. Described as above. The note with it: Five cell lines viability, CellTiter-Glo ATP luminescence, 48-72 h; max response: hits give low values. The method, boiled down: as §1
Another test deals with JCK. The experiment in a line: qHTS profiling for inhibitors of Plasmodium falciparum proliferation (AID 504749). Note: potency is the fitted concentration of half-maximal effect. The note with it: P. falciparum in erythrocytes, SYBR Green DNA, 72 h; series mostly up to 28.7 µM. Summed up: (§2)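 P. falciparum-infected erythrocytes (0.3% parasitemia, 2.5% hematocrit) incubated with compound 72 h at 37 C, 5% CO2. Parasite DNA detected by SYBR Green after lysis, overnight at room temperature; normalised to 0.29 uM artemisinin and DMSO.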
(Quantitative high-throughput screening tests each substance at several concentrations.)

A further test has as its system PC15. The test is described as above. The following applies: P. falciparum in erythrocytes, SYBR Green DNA, 72 h; series mostly up to 28.7 µM. Summed up: as §2
For another test, the system named is PC49. The test is described as above. The note with it: P. falciparum in erythrocytes, SYBR Green DNA, 72 h; series mostly up to 28.7 µM. Summed up:
as §2

In the next test the test system is SC27B. The description is as above. The following applies: P. falciparum in erythrocytes, SYBR Green DNA, 72 h; series mostly up to 28.7 µM. Summed up: as §2
The test system of a further test is W2. Described as above. The note with it: P. falciparum in erythrocytes, SYBR Green DNA, 72 h; series mostly up to 28.7 µM. Summed up: as §2
For a further test, the system named is ICS. Described as above. The following applies: P. falciparum in erythrocytes, SYBR Green DNA, 72 h; series mostly up to 28.7 µM. Summed up: as §2
For another test, the system named is N140. The description is as above. The following applies: P. falciparum in erythrocytes, SYBR Green DNA, 72 h; series mostly up to 28.7 µM. The method, boiled down:
as §2

The next test has as its system P93_24. The test is described as above. The note with it: P. falciparum in erythrocytes, SYBR Green DNA, 72 h; series mostly up to 28.7 µM. The method, boiled down:
as §2

The subject of a further test is P94_40. The description is as above. The note with it: P. falciparum in erythrocytes, SYBR Green DNA, 72 h; series mostly up to 28.7 µM. The method, boiled down: as §2
The subject of the next test is PAD. Described as above. The note with it: P. falciparum in erythrocytes, SYBR Green DNA, 72 h; series mostly up to 28.7 µM. The method, boiled down: as §2
In a further test the test system is TAB109. Described as above. The following applies: P. falciparum in erythrocytes, SYBR Green DNA, 72 h; series mostly up to 28.7 µM. Summed up:
as §2

The test system of another test is TAB113. Described as above. The following applies: P. falciparum in erythrocytes, SYBR Green DNA, 72 h; series mostly up to 28.7 µM. The method, boiled down: as §2
Another test deals with TAB165. Described as above. The following applies: P. falciparum in erythrocytes, SYBR Green DNA, 72 h; series mostly up to 28.7 µM. The method, boiled down:
as §2

A further test relates to PC26. The test is described as above. The note with it: P. falciparum in erythrocytes, SYBR Green DNA, 72 h; series mostly up to 28.7 µM. Summed up:
as §2

The test system of test [2] is CRL-7250. The experiment in a line: qHTS assay to identify novel small-molecules to repurpose for Merkel cell carcinoma treatment (AID 1296009). The note with it: MCC and control cell lines, CellTiter-Glo viability, 72 h; at 44.8 µM (top of the series) unless noted. Summed up: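 Cells were treated for 72 hr at 37 degree celsius with compounds in 8- or 11-point dose response. Viability was read by CellTiter-Glo luminescence, normalized to no-cell (cytotoxicity) and DMSO controls.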

SMILES strings stand for the structures. “And” between values parts separate entries of the source, which are not always exact repeats. Equal entries are not always repeated. Inconclusive results are not listed. Values without a mark were called inactive. The source made the active and inactive calls. Calls come from the whole dose curve; as a rule, active = well fitted inhibition curve with a large enough effect; inconclusive = small, poorly fitted or top-dose-only effect; inactive = flat fitted curve, though single readings scatter.
Note: nearly all actives have a fitted effect of over 60% in size.

`C[C@@H]1CC[C@H]2[C@@H](C)C(=O)O[C@@H]3O[C@@]4(C)CC[C@@H]1[C@]32OO4`: the max response in the test on CRL-7250 [1] is -4.21%; in the test with KB-3-1 it was -14.6%; in the test on NIH3T3 it was -3.92%. Further, the call with HaCat was inactive.

For `Cc1cccc(Cc2cnc[nH]2)c1C`, the max response is -4.56% in the test on CRL-7250 [1], -10% in the test with HaCat, -11.3% with KB-3-1 and -2.68% in the test with NIH3T3.

For the molecule `CC(Cc1ccccc1)NCc1ccccc1Cl` (stereo not drawn), the Potency result in the test on JCK, with PC15, in the test on PC49 and with SC27B was “inactive” throughout. Also, the Potency in the test on W2 was 5.36 µM (active). For the same molecule, the max response in the test with CRL-7250 [1] was -20.3%; with HaCat it was -41.8%; in the test with KB-3-1 it was -8.17%; in the test on NIH3T3 it was -14.1%.

`CC(C)NCC(O)c1ccc(N)c(C#N)c1` (stereo not drawn): the Potency entry in the test on ICS, in the test on JCK, in the test on N140, with P93_24, in the test with P94_40 and with PAD was “inactive” throughout. The Potency result in the test with PC15, in the test with PC49, in the test with SC27B, in the test on TAB109, in the test with TAB113 and with TAB165 was “inactive” each time. Besides, the Potency result with W2 is “inactive”. Further, the max response is 3.52% in the test with CRL-7250 [1], -0.104% in the test on HaCat, -10.3% in the test on KB-3-1 and 2.77% with NIH3T3.

Take `C=CCOC(Cn1ccnc1)c1ccc(Cl)cc1Cl` (stereo not drawn): the Potency was 2.51 µM (active) with ICS; 5.62 µM (active) in the test on N140; 3.98 µM (active) in the test with P93_24; 10 µM (active) in the test on P94_40; 8.91 µM (active) with PAD; 8.91 µM (active) in the test with PC15. For the same molecule, the Potency in the test with PC26 is 7.57 µM (active); in the test with SC27B, 10 µM (active); in the test on TAB109, 7.94 µM (active); in the test with TAB113, 8.91 µM (active); in the test on TAB165 it was 3.16 µM (active); in the test with W2, 4.26 µM (active). In addition, the max response in the test with CRL-7250 [1] was -16.8%; with KB-3-1, 2.22%; with NIH3T3, -13%. For the same molecule, the molecule was classed as inactive in the test with HaCat.

On to `CCC1(CC)C(=O)NC(=O)NC1=O`, for which the Potency result in the test on ICS, in the test with JCK, in the test with N140, with P93_24, in the test on P94_40 and in the test on PAD was “inactive” throughout. Moreover, the Potency result with PC15, in the test with PC26, in the test on PC49, in the test with SC27B, in the test on TAB109 and in the test on TAB113 was “inactive” in each case. Also, the Potency result with TAB165 is “inactive”. Also, the figures for the max response in the test with CRL-7250 [1] and with KB-3-1 were -2.88% and -1.45%, respectively. Also, the molecule was classed as inactive in the test with HaCat and in the test on NIH3T3.

For `C[N+]1(C)[C@@H]2CC[C@H]1CC(OC(=O)C(CO)c1ccccc1)C2` (stereo partly drawn), the molecule was called inactive in the test with CRL-7250 [1] and with CRL-7250 [2]. Moreover, the max response was -1.21% in the test on HaCat; -14.7% and 4.2% in the test with KB-3-1; -5.19% with NIH3T3.

As to `COP(=S)(OC)Oc1ccc(Sc2ccc(OP(=S)(OC)OC)cc2)cc1`, the Potency entry with ICS, in the test with JCK, in the test with N140, with P93_24, in the test on P94_40 and in the test on PAD was “inactive” throughout. For the same molecule, the Potency entry with PC15, in the test on PC26, in the test with PC49, with SC27B, in the test with TAB109 and with TAB113 was “inactive” each time. Moreover, the Potency entry with TAB165 and in the test on W2 was “inactive” each time. Moreover, the figures for the max response in the test on CRL-7250 [1], with HaCat and in the test with KB-3-1 were -0.305%, -8.51% and 1.06%, respectively. For the same molecule, in the test on NIH3T3, the outcome was inactive.

Turning to `NC(=O)CN1CCCC1=O`, the Potency result in the test with ICS, in the test with JCK, with N140, in the test with P93_24, in the test with P94_40 and in the test on PAD was “inactive” in each case. Moreover, the Potency entry in the test on PC15, with PC26, in the test on PC49, in the test on SC27B, with TAB109 and in the test with TAB113 was “inactive” throughout. For the same molecule, the Potency entry with TAB165 and in the test on W2 was “inactive” each time. For the same molecule, the call with CRL-7250 [1], in the test on HaCat and in the test with CRL-7250 [2] was inactive. Further, the max response with KB-3-1 was 4.93%; in the test on NIH3T3 it was -0.768%.

Turning to `NC(=O)OCCCc1ccccc1`, the Potency entry in the test with ICS, with JCK, in the test on N140, with P93_24, in the test with P94_40 and in the test on PAD was “inactive” throughout. The Potency entry in the test with PC15, in the test with PC26, in the test on PC49, in the test with SC27B, in the test on TAB109 and in the test with TAB113 was “inactive” throughout. For the same molecule, the Potency entry in the test on TAB165 and in the test on W2 was “inactive” in each case. The molecule was called inactive in the test on CRL-7250 [1], with HaCat, in the test with NIH3T3 and in the test on CRL-7250 [2]. Further, the max response in the test on KB-3-1 was -19.1%.

Turning to `O=C(NC(=O)c1c(F)cccc1F)Nc1cc(Cl)c(OC(F)(F)C(F)C(F)(F)F)cc1Cl` (stereo not drawn), the Potency entry in the test with JCK, in the test on PC15 and in the test on PC26 was “inactive” throughout. Also, the Potency with P93_24 was 8.91 µM (active); in the test on P94_40, 12.6 µM (active); in the test on TAB113 it was 11.2 µM (active). The outcome in the test with CRL-7250 [1], in the test with HaCat and in the test on CRL-7250 [2] was inactive. Moreover, the max response in the test on KB-3-1 was 8.21%; in the test with NIH3T3, -16.1%.

`CCCN(CCC)CCc1c[nH]c2ccccc12`: the max response in the test with CRL-7250 [1] is -1.07%; in the test on HaCat, -5.54%; in the test with KB-3-1, -20.7%; with NIH3T3 it was 3.34%.

As to `C[C@]12CC[C@H]3[C@@H](CCC4=CC(=O)CC[C@@H]43)[C@@H]1CC[C@@H]2O`, the max response was -5% in the test on CRL-7250 [1] and -16.1% with NIH3T3. Further, the call in the test on HaCat was inactive. Besides, the Potency with KB-3-1 is 11.6 µM (active) and 20.6 µM (active).

For `Nc1ccc(N)cc1`, the Potency result in the test with JCK and with PC49 was “inactive” in each case. Moreover, the Potency with W2 was 3.79 µM (active). In addition, the max response with CRL-7250 [1] was -4.93%; in the test with KB-3-1, -3.68%; in the test on NIH3T3, -12%. Moreover, in the test with HaCat, the outcome was inactive.

In the case of `ClC1=C(Cl)C2(Cl)C(CBr)CC1(Cl)C2(Cl)Cl` (stereo not drawn), the Potency result in the test on JCK, with N140, in the test with P93_24, in the test on P94_40, with PAD and with PC15 was “inactive” throughout. Also, the Potency entry in the test with PC26, in the test with PC49, in the test on SC27B, in the test with TAB109, in the test with TAB113 and with TAB165 was “inactive” each time. Also, the results for the max response in the test on CRL-7250 [1], with KB-3-1 and in the test on NIH3T3 were -0.0053%, -4.74% and -4.41%, respectively. For the same molecule, the outcome in the test with HaCat was inactive.

Regarding `CC(C)=C[C@@H]1[C@@H](C(=O)OCc2coc(Cc3ccccc3)c2)C1(C)C`, the max response is 2.34% in the test with CRL-7250 [1], 6.83% with KB-3-1 and -1.15% with NIH3T3. Also, the molecule was called inactive in the test with HaCat.

Consider `CC[C@H]1C[C@@H]2C[C@H]3c4[nH]c5ccc(OC)cc5c4CCN(C2)[C@@H]13`, for which the max response in the test on CRL-7250 [1] is 1.28%; in the test with HaCat it was -4.77%; in the test on KB-3-1 it was -8.79%; with NIH3T3, -11.9%.
